Each structure is given as a SMILES string. Measured potencies and affinities stand elsewhere. Calls of active or inactive are those of the source.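 The calls were made as follows: active = signal drop whose fitted half-maximal potency is at most twice the top valid dose tested; inconclusive = flat curve inhibiting 30 to 70 percent, or a poor fit; inactive = the rest.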

The target in this assay is Endoplasmic reticulum aminopeptidase 2 (Homo sapiens) (UniProt Q6P179). The assay is described as follows: inhibition of ERAP2 arginine-AMC cleavage – biochemical, fluorescence plate reader, cherry-picked, set 2, selectivity assay for selective ERAP1 modulator project, dose response (AID 743320). The following applies: recombinant ERAP2, Arg-AMC fluorescence, 1 h; series mostly up to 11 µM.
Sequence of Endoplasmic reticulum aminopeptidase 2 (Homo sapiens) (Q6P179 whole entry, looked up): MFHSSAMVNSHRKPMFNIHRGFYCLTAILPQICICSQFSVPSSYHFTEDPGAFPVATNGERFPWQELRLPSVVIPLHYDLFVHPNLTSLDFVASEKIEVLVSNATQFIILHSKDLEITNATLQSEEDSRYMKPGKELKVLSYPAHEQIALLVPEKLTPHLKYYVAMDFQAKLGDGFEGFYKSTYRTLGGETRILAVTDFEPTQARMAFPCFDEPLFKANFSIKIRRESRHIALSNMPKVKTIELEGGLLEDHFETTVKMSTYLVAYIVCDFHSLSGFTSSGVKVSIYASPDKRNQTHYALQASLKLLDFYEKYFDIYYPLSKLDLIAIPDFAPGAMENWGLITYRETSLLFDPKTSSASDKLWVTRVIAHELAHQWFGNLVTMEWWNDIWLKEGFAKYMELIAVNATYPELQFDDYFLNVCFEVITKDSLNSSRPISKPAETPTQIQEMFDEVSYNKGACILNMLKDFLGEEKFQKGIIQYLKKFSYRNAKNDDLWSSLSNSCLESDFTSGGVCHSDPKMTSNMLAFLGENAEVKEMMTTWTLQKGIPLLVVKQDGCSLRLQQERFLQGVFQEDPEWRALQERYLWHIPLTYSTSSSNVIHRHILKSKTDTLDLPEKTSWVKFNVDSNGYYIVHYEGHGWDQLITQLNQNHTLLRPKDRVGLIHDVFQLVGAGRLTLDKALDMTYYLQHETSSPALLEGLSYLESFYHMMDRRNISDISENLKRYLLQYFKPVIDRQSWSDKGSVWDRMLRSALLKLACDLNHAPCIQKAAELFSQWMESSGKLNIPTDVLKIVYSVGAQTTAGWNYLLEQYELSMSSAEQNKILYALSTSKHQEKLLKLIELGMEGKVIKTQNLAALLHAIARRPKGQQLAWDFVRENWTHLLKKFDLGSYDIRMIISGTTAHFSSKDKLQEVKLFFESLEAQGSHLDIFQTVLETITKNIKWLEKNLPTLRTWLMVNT
With `CCN(CCCl)c1cc(CN(C)C)cc(NC(=O)c2ccc(C(=O)Nc3cc(CN(C)C)cc(N(CC)CCCl)c3)cc2)c1`, the outcome was inactive.

For `Cc1cc(=O)oc2cc(OCC(=O)N3CCN(C(C)c4ccccc4)CC3)c(Cl)cc12` (stereo not drawn), the outcome was inactive.

For `N#Cc1c(N2CCNCC2)nc(-c2ccco2)c2c1CCCC2`, the result was inactive.

Values taken from PubChem BioAssay AID743320 (Broad Institute, 2014).
